# M1 ag = human M1 muscarinic receptor agonists, primary screen, Fluo-8 calcium fluorescence, CHO-K1 cells, HTS; Muscarinic acetylcholine receptor M1 (Homo sapiens), P11229; CHO-K1 hM1, agonist mode; 0% DMSO, 100% acetylcholine EC100; activation, % at 3 µM; actives 0.33% (n = 360,000);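 active means activation above the run's mean compound activation plus 3 SD, cut at about 16% in these data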;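 further: peak over basal fluorescence ratio within a 140 s kinetic read after compound addition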
# Target sequence (P11229 whole entry, looked up): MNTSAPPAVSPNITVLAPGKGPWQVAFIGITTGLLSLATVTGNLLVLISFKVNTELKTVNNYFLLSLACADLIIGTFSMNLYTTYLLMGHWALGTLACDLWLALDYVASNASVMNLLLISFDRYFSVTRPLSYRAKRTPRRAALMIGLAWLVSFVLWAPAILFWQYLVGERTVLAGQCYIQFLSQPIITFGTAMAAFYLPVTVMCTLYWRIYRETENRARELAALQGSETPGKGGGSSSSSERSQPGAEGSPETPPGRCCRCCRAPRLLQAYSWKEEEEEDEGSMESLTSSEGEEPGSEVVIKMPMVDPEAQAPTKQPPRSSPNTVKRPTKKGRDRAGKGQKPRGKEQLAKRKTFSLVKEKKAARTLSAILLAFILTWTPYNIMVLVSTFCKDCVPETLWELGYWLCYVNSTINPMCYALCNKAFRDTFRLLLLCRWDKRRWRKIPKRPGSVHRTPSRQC
# M1 ag parental = counter-screen for M1 agonists: effect in parental CHO-K1 cells | activation, % at 3 µM | AID 602248, 2012 | Fluo-8 calcium fluorescence; scaled to maximal ATP response, vehicle zero | actives 0.48% (n = 360,000); in the data active means activation above about 15%;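 further: untransfected CHO-K1 host cells lacking M1 receptor as counterscreen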
# CHO-K1 Ca PAM = nonselective calcium activators in parental CHO-K1 cells, primary screen, counter-screen for M1 PAM project, cell-based, Fluo-8 calcium fluorescence, full deck, 1536-well; ATP EC20; 0% at ATP EC20, 100% at ATP max; activation, % at 3 µM; actives 0.02% (n = 360,000); AID 602247, 2012;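 active means activation above the run cutoff, the mean activation of all test compounds plus 3 SD, cut at about 40% in these data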;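 further: peak over basal fluorescence ratio in a 140 s read after ATP addition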
# M1 PAM = human M1 muscarinic receptor positive allosteric modulators, primary screen, CHO-K1 cells, Fluo-8 calcium fluorescence, 1536-well; Muscarinic acetylcholine receptor M1 (Homo sapiens), P11229; CHO-K1 hM1, ACh EC20; 0% = ACh EC20, 100% = maximal ACh; actives 0.088% (n = 360,000); activation, % at 3 µM; in the data active means activation above about 19%, passing the limit was not always enough
# CHO-K1 Ca antag = counter-screen for M1 antagonists: effect in parental CHO-K1 cells; ATP-induced calcium, Fluo-8 fluorescence; inhibition, % at 3 µM; actives 0.6% (n = 360,000);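 active means inhibition above a per-plate cutoff, the plate's mean sample inhibition plus 3 SD, cut at about 24% in these data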;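 further: 0% = DMSO plus EC80 ATP and 100% = DMSO alone without ATP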
# CHRM1 antagonist = human M1 muscarinic receptor antagonists, primary screen, CHO-K1 cells, Fluo-8 calcium fluorescence, 1536-well. Muscarinic acetylcholine receptor M1 (Homo sapiens), P11229. CHO-K1 hM1, ACh EC80 antagonist. inhibition, % at 3 µM. actives 1.3% (n = 360,000);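 active means percent inhibition above its own plate's cutoff, namely the mean of that plate's compound wells plus 3 SD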;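 further: peak over basal fluorescence ratio during 140 s after agonist addition; 0% = ACh EC80 plus DMSO and 100% = DMSO alone without agonist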
# * marks the source's active call; other numbers are inactive results. Sampled rows, rich in hits. Any-hit rate of the full collection: about 2.3%.
SMILES,M1 ag,M1 ag parental,CHO-K1 Ca PAM,M1 PAM,CHO-K1 Ca antag,CHRM1 antagonist
Cc1ccc(NC(=S)Nc2ccc(Br)cc2)cc1,3,2,-5,1,35*,7
CN1C(=O)/C(=C\c2ccc(N(C)C)cc2)OC1=S,53*,30*,-18,-22,27*,39*
CCOc1ccc(-c2c(C(=O)N/N=C(\C)c3cccs3)nnn2-c2nonc2N)cc1,7,2,13,7,-19,-6
Fc1ccc(-c2[nH]ncc2CN2CCN(c3ccc(F)cc3)CC2)cc1,17*,3,12,10,-6,-8
CCOC(=O)C1CCCN(CCC(=O)Nc2cc(OC)ccc2OC)C1 (configuration not stated),16*,0,-2,1,-3,-5
CSCC[C@H](NC(=O)c1ccc(OCC2CCCO2)cc1)c1nc2ccccc2[nH]1 (some centres not stated),-4,0,12,2,-10,-8
Cc1cc(C)cc(N(CC(=O)NCc2ccc(F)cc2)C(=O)c2snc(C(N)=O)c2N)c1,16*,1,15,11,-7,-6
O=C(CSc1nnc(Cn2nnc3ccccc32)o1)N(Cc1ccc(Cl)cc1)c1ccccc1,1,3,-1,-12,19,20*
CC1CCCN(Cc2ccc(OCc3ccccc3)cc2)C1 (configuration not stated),-9,1,-3,-30,-8,73*
O=C(Nc1ccc2c3c(cccc13)CC2)c1ccccc1,-7,0,5,10,-4,-4
Cc1onc(-c2ccccc2Cl)c1C(=O)OCC(=O)N1CCN(c2ccccc2)CC1,-3,-1,-25,-1,0,10
COc1ccccc1S(=O)(=O)CC(O)COc1ccc(C#N)cc1 (configuration not stated),-1,0,5,-5,-10,3
Cc1ccc2c(c1)S(=O)(=O)N(C)C(c1ccccc1)=C2,-6,1,6,-5,-13,1
COCCCNC(=S)Nc1cc(C)c(C)cc1C,-8,1,26,-23,-11,62*
C=CCNC(=O)c1onc(CSc2ccc(F)cc2)c1C(=O)NCCOC,-5,1,15,2,-13,1
CCC[N+](CC#CCO)(CC#Cc1ccccc1)CCC,-6,1,18,12,-5,-18
CC(=O)c1ccc(OCC(=O)OCC(=O)Nc2sccc2C(N)=O)cc1,2,17*,-10,-10,9,35*
COCCCn1c(O)c(/C=C2\N=C(C#N)C(=Nc3ccc(C)cc3)O2)sc1=S,-1,1,12,12,-3,-8
CC1CCCN(CCSc2ccc(Cl)cc2)C1 (configuration not stated),-7,0,-5,-25,4,37*
C=CCNC(=O)C1CC1(c1cccc(C)c1)c1cccc(C)c1 (configuration not stated),1,0,6,13,2,0
CC1CCN(c2nc3ccc(C(=O)N4CCN(Cc5ccc6c(c5)OCO6)CC4)cc3s2)CC1,-11,0,3,-17,9,29*
CC1CSC(N(C(=O)c2ccc(S(C)(=O)=O)cc2)c2ccc(Cl)cc2)=N1 (configuration not stated),-1,16*,9,-1,-4,-2

# Compound activity as filed in PubChem BioAssay.
